Tests used:
Experiment in all cases: thermal shift delta Tm vs DMSO control; higher = stronger stabilization (binding)
Conditions in all cases: 12.5 µM; protein concentration 2 µM
LOC_OS02G45750-cb003 = tested on: LOC_OS02G45750-cb003
Summary of the method: (§1)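 Purified, E. coli-expressed rice kinase domain constructs were tested by differential scanning fluorimetry in 96-well plates: 19.5 μl of 2 μM kinase in 100 mM potassium phosphate pH 7.5, 150 mM NaCl, 10% glycerol, 5 × SYPRO Orange, plus compound in DMSO. Fluorescence was read from 25°C to 95°C at 0.05°C/s. Melting temperatures came from Boltzmann fits, and the shift is the triplicate mean relative to protein with DMSO alone.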

LOC_OS02G54510-cb004 = tested on: LOC_OS02G54510-cb004
Summary of the method: as §1

LOC_OS03G04050-cb001 = tested on: LOC_OS03G04050-cb001
Summary of the method: as §1

LOC_OS03G12390-cb001 = tested on: LOC_OS03G12390-cb001
Summary of the method: as §1

LOC_OS03G27990-cb004 = tested on: LOC_OS03G27990-cb004
Summary of the method: as §1

LOC_OS03G50450-cb001 = tested on: LOC_OS03G50450-cb001
Summary of the method: as §1

LOC_OS03G50810-cb003 = tested on: LOC_OS03G50810-cb003
Summary of the method: as §1

LOC_OS04G35114-cb001 = tested on: LOC_OS04G35114-cb001
Summary of the method: as §1

LOC_OS04G38480-cb003 = tested on: T1, LOC_OS04G38480-cb003
T1 sequence (whole entry): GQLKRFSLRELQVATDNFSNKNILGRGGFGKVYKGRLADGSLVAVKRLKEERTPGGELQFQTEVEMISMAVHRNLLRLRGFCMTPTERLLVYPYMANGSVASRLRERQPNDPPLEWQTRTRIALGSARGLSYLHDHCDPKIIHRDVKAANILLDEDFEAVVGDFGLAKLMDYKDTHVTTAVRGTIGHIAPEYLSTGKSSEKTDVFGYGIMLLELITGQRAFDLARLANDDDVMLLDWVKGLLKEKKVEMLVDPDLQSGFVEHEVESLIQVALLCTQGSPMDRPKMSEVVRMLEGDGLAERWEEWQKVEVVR
Summary of the method: as §1

LOC_OS04G41100-cb001 = tested on: T2, LOC_OS04G41100-cb001
T2 sequence (whole entry): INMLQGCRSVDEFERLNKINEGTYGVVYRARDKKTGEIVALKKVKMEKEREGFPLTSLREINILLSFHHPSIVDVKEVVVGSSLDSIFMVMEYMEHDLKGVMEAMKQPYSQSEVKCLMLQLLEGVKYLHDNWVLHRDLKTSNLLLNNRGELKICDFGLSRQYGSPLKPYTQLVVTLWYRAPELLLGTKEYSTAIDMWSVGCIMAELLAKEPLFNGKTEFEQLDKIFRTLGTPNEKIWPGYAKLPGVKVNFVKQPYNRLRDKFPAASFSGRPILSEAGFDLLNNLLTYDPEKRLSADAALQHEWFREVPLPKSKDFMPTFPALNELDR
Summary of the method: as §1

LOC_OS04G57630-cb004 = tested on: LOC_OS04G57630-cb004
Summary of the method: as §1

LOC_OS05G07850-cb002 = tested on: LOC_OS05G07850-cb002
Summary of the method: as §1

LOC_OS05G16824-cb004 = tested on: LOC_OS05G16824-cb004
Summary of the method: as §1

LOC_OS05G28520-cb001 = tested on: LOC_OS05G28520-cb001
Summary of the method: as §1

LOC_OS05G30820-cb001 = tested on: LOC_OS05G30820-cb001
Summary of the method: as §1

LOC_OS05G43570-cb004 = tested on: LOC_OS05G43570-cb004
Summary of the method: as §1

LOC_OS06G16330-cb003 = tested on: LOC_OS06G16330-cb003
Summary of the method: as §1

LOC_OS06G22820-cb001 = tested on: T3, LOC_OS06G22820-cb001
T3 sequence (whole entry): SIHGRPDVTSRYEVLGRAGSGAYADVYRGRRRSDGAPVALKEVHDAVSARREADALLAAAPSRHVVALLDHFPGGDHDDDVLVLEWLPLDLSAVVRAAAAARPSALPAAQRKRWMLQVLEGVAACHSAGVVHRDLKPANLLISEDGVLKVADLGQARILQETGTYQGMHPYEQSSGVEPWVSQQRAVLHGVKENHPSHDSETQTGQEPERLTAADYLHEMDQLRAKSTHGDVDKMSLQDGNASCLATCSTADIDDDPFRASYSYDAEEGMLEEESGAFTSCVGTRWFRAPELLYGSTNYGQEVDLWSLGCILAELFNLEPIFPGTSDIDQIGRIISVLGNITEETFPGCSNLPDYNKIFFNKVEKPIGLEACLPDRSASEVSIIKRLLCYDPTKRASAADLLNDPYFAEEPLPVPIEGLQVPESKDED
Summary of the method: as §1

LOC_OS07G06570-cb004 = tested on: LOC_OS07G06570-cb004
Summary of the method: as §1

LOC_OS07G07230-cb001 = tested on: LOC_OS07G07230-cb001
Summary of the method: as §1

Sequence of LOC_OS06G16330-cb003 (as listed by the source): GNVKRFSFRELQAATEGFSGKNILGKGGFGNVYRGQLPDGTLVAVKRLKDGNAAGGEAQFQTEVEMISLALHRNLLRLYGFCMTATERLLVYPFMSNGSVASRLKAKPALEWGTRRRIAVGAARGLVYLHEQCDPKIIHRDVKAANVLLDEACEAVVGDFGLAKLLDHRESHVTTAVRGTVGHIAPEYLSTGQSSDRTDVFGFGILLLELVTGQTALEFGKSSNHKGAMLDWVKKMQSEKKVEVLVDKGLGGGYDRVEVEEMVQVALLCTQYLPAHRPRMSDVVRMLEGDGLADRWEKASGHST

Structure (SMILES)	thermal shift delta Tm (LOC_OS02G45750-cb003) [°C]	thermal shift delta Tm (LOC_OS02G54510-cb004) [°C]	thermal shift delta Tm (LOC_OS03G04050-cb001) [°C]	thermal shift delta Tm (LOC_OS03G12390-cb001) [°C]	thermal shift delta Tm (LOC_OS03G27990-cb004) [°C]	thermal shift delta Tm (LOC_OS03G50450-cb001) [°C]	thermal shift delta Tm (LOC_OS03G50810-cb003) [°C]	thermal shift delta Tm (LOC_OS04G35114-cb001) [°C]	thermal shift delta Tm (LOC_OS04G38480-cb003) [°C]	thermal shift delta Tm (LOC_OS04G41100-cb001) [°C]	thermal shift delta Tm (LOC_OS04G57630-cb004) [°C]	thermal shift delta Tm (LOC_OS05G07850-cb002) [°C]	thermal shift delta Tm (LOC_OS05G16824-cb004) [°C]	thermal shift delta Tm (LOC_OS05G28520-cb001) [°C]	thermal shift delta Tm (LOC_OS05G30820-cb001) [°C]	thermal shift delta Tm (LOC_OS05G43570-cb004) [°C]	thermal shift delta Tm (LOC_OS06G16330-cb003) [°C]	thermal shift delta Tm (LOC_OS06G22820-cb001) [°C]	thermal shift delta Tm (LOC_OS07G06570-cb004) [°C]	thermal shift delta Tm (LOC_OS07G07230-cb001) [°C]
O=C1NC(=O)C(c2ccccc2[N+](=O)[O-])=C1Nc1ccc(O)c(Cl)c1	1.34	0.07	0.14	2.25	0.15	-0.05	0.88	1.02	2.72	0.23	-0.28	4.16	-13.3	1.12	0.7	0.82	-0.2	0.75	2.88	0.07
CC(=O)Nc1nc(C)c(-c2ccc(Cl)c(S(=O)(=O)NCCO)c2)s1	1.06	0.31	0.56	0.64	0.19	0.73	0.75	1.53	0.78	0.77	0.23	4.94	0.69	0.59	0.4	0.87	0.63	0.43	0.81	-0.01
Cc1cnc(Nc2ccc(N3CCN(C)CC3)cc2)nc1Nc1cccc(S(=O)(=O)NC(C)(C)C)c1	2.16	1.6	0.74	3.11	1.77	2.4	3.61	3.61	2.7	0.79	2.45	10.4	7.7	1.9	0.89	0.98	5.92	0.43	0.63	-0.42
COc1ccc(CC(=O)Nc2nc3c(s2)CCc2ccccc2-3)cc1OC	1.49	-0.24	0.51	0.4	0.36	0.29	0.43	0.71	1.33	0.15	0.43	1.41	2.09	0.12	0.13	0.04	-0.23	0.35	1.1	0.06
CNC(=O)c1ccccc1Nc1nc(Nc2ccc(N3CCOCC3)cc2OC)ncc1Cl	1.17	-0.15	0.35	4.35	0.45	0.26	2.21	2.54	1.62	0.51	1.29	11.8	5.34	0.37	0.69	0.1	4.89	0.54	1.58	0.57
COC(=O)Nc1ccc(-c2nc(N3CCOCC3)c3cnn(C4CCN(C(=O)OC)CC4)c3n2)cc1	0	-0.07	0.1	0.08	-0.05	0.08	0.17	0.06	0.81	0.47	0.06	0.49	-0.54	-0.26	0.57	0.65	-0.2	0.4	0.99	-0.41
COc1ccc(-c2cc3c(C)nc(N)nc3n([C@H]3CC[C@H](OCCO)CC3)c2=O)cn1	0.52	0.05	0.5	0.41	0.17	0.14	0.45	0.77	1.08	0.32	0.78	0.06	-1.05	0.57	0.75	0.65	-0.03	0.69	1.04	0.01
O=C(Nc1ccc(-c2ccnc(Nc3ccc(N4CCOCC4)cc3)n2)cc1)C1CCCN1 (stereo not given)	0.77	0.47	0.4	1.05	0.29	0.37	0.83	2.26	1	0.45	0.39	8.89	-1.75	0.58	0.48	0.34	2.94	0.34	1.36	0.39
Cn1ncc(Cl)c1-c1cc(C(=O)N[C@H](CN)Cc2ccc(F)c(F)c2)oc1Cl	1.04	-0.14	0.46	1.31	0.14	0.74	0.51	0.52	1.58	0.63	0.39	1.08	2.91	1.26	0.24	1.04	1.15	0.82	-0.35	-0.13
O=C(NC[C@H](O)CO)c1ccncc1Nc1ccc(I)cc1F	0.45	0.09	0.21	-0.04	0.19	0.42	0.09	0.79	0	0.62	0.16	0.04	-2.59	-0.04	0.65	0.08	-0.12	0.62	0.95	0.62
Cc1ccc(-n2nc(C(C)(C)C)cc2NC(=O)Nc2ccc(OCCN3CCOCC3)c3ccccc23)cc1 [Doramapimod (BIRB 796)]	-1.12	0.33	0.33	-0.03	0.31	0.1	0.01	0.68	0.95	0.9	1.36	1.84	-1.73	0.26	0.82	0.41	0.15	0.9	0.71	0.5
O=C(Nc1nccs1)C(c1cc(F)ccc1O)N1Cc2ccccc2C1=O (stereo not given)	0.19	0.2	-0.02	-0.36	0.06	-0.38	0.01	0.12	0.41	0.1	0	-0.08	-0.86	0.12	0.61	-0.04	-0.29	0.38	1.35	0.63

Reference: the supplement of paper PMC9694430
